Compounds without any hit were thinned out: in the full panel of roughly 79,000, 15% have a hit. Unmarked numbers belong to inactive results. Calls of active or inactive are those of the source. No stated cut-off is given here; in the data, active means growth inhibition above about 70%; inactive means the rest.
Tests used:
[1] = NCI Yeast Anticancer Drug Screen. Data for the rad50 strain (AID 155);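 further: 0% = growth of vehicle-only cultures of the same strain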; conditions: S. cerevisiae rad50 strain growth inhibition; at 50.0 µM; active compounds read high
How it was run: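 Readout: growth inhibition relative to vehicle-treated cultures. Compound exposure was carried out in a genetically defined yeast strain deficient in DNA damage repair.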

[2] = NCI Yeast Anticancer Drug Screen. Data for the mec2-1 strain (AID 157); conditions: S. cerevisiae mec2-1 strain, at 50.0 µM, active compounds read high
How it was run: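 Each compound was tested on mec2-1 yeast, a strain altered in DNA damage repair or cell cycle control. Growth inhibition is reported relative to vehicle.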

[3] = NCI Yeast Anticancer Drug Screen. Data for the sgs1 mgt1 strain (AID 161);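 further: 0% = growth of cultures given vehicle only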; conditions: S. cerevisiae sgs1 mgt1 strain, at 50.0 µM, active compounds read high
How it was run: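 Read-out: growth inhibition vs vehicle controls. Cells: mutant yeast strain deficient in DNA damage repair.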

[4] = NCI Yeast Anticancer Drug Screen. Data for the cln2 rad14 strain (AID 165);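 further: 0% = growth equal to vehicle treated cultures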; conditions: S. cerevisiae cln2 rad14 strain, at 50.0 µM, active compounds read high
How it was run: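 Test compounds were added to cln2 rad14 yeast cultures; inhibition of growth was then determined by comparison with vehicle treatment.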

[5] = NCI Yeast Anticancer Drug Screen. Data for the bub3 strain (AID 167); conditions: S. cerevisiae bub3 mutant strain, at 50.0 µM, active compounds read high
How it was run: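 Readout: yeast growth inhibition, expressed relative to vehicle-only wells. The test organism is a mutant strain from a panel with lesions in DNA repair or checkpoint genes.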

[6] = NCI Yeast Anticancer Drug Screen. Data for the mlh1 rad18 strain (AID 175); conditions: S. cerevisiae mlh1 rad18 strain growth inhibition; at 50.0 µM; active compounds read high
How it was run: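 Inhibition values reflect reduced growth of mutant yeast versus vehicle-treated controls following compound exposure; the mutations affect DNA damage repair.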

Cc1ccc(/C=C/c2ccc3ccccc3c2)cc1
growth inhibition [1]: -6.6% | growth inhibition [2]: -9.3% | growth inhibition [3]: 9.05% | growth inhibition [4]: -14.6% | growth inhibition [5]: -4.8% | growth inhibition [6]: -3.85%

O=C1c2ccc3c([nH]c4ccccc43)c2C(=O)N1c1ccccc1
growth inhibition [1]: 19.7% | growth inhibition [2]: -2% | growth inhibition [3]: 21.8% | growth inhibition [4]: 11.9% | growth inhibition [5]: 13.3% | growth inhibition [6]: 7.35%

CCOC(=O)C1CCc2ccccc2C1=O (stereo not drawn)
growth inhibition [1]: -2.95% | growth inhibition [2]: -12.3% | growth inhibition [3]: 5.85% | growth inhibition [4]: -3.35% | growth inhibition [5]: 14.6% | growth inhibition [6]: -4.95%

CC[C@@]12C=CC(=S)N(CCSc3ccccc3)[C@@H]1c1c(n(S(=O)(=O)c3ccc(OC)cc3)c3ccccc13)CC2
growth inhibition [1]: -33% | growth inhibition [2]: -1.2% | growth inhibition [3]: 0.95% | growth inhibition [4]: -53% | growth inhibition [5]: -2.55% | growth inhibition [6]: 6%

N#CCc1nc(-c2cc3ccccc3oc2=O)cs1
growth inhibition [1]: 31.4% | growth inhibition [2]: 16.3% | growth inhibition [3]: -12.4% | growth inhibition [4]: 3.7% | growth inhibition [5]: 0.75% | growth inhibition [6]: -57%

CCCc1c(N)nc(N)nc1N
growth inhibition [1]: 3.4% | growth inhibition [2]: 2.05% | growth inhibition [3]: -5.7% | growth inhibition [4]: -48.6% | growth inhibition [5]: 7.4% | growth inhibition [6]: -7.65%

CC(=O)CC(=O)Nc1ccccc1C(C)C
growth inhibition [1]: 12.9% | growth inhibition [2]: 8.1% | growth inhibition [3]: 16.1% | growth inhibition [4]: 7.4% | growth inhibition [5]: -7.85% | growth inhibition [6]: -1.7%

CCO/C(C)=N/NC(=O)c1n[nH]c2ccccc12
growth inhibition [1]: 4.1% | growth inhibition [2]: -1.45% | growth inhibition [3]: -10.6% | growth inhibition [4]: 0.05% | growth inhibition [5]: -11.3% | growth inhibition [6]: 12%

C1=C(c2ccccc2)c2ccccc2/C1=N/Nc1ccccc1
growth inhibition [1]: 6.4% | growth inhibition [2]: 6.15% | growth inhibition [3]: 8.1% | growth inhibition [4]: 2.3% | growth inhibition [5]: 0.6% | growth inhibition [6]: 5%

CN(c1ccccc1)c1ccc([N+](=O)[O-])cc1[N+](=O)[O-]
growth inhibition [1]: 7.4% | growth inhibition [2]: -1.3% | growth inhibition [3]: -8% | growth inhibition [4]: 3.25% | growth inhibition [5]: 0.8% | growth inhibition [6]: -11.9%

O=C(Cc1ccccc1)NN1C(=O)C(Cl)C1c1ccc(O)cc1 (stereo not drawn)
growth inhibition [1]: -27.9% | growth inhibition [2]: -16.4% | growth inhibition [3]: -11.2% | growth inhibition [4]: 3.7% | growth inhibition [5]: -29.4% | growth inhibition [6]: 3.4%

Cc1onc(-c2c(Cl)cccc2Cl)c1C(=O)Nc1ccc(Cl)c(Cl)c1Cl
growth inhibition [1]: -12.4% | growth inhibition [2]: -14.7% | growth inhibition [3]: -3.2% | growth inhibition [4]: 12.1% | growth inhibition [5]: 2.25% | growth inhibition [6]: -8.25%

O=C1CCCC1C(O)(C(F)(F)F)C(F)(F)F (stereo not drawn)
growth inhibition [1]: -24.8% | growth inhibition [2]: -19.9% | growth inhibition [3]: -8.05% | growth inhibition [4]: 16.6% | growth inhibition [5]: -12% | growth inhibition [6]: -21.1%

CCOc1ccccc1/C=C(/C#N)C(N)=O
growth inhibition [1]: 10.8% | growth inhibition [2]: -0.5% | growth inhibition [3]: -26.6% | growth inhibition [4]: -29.9% | growth inhibition [5]: -50.4% | growth inhibition [6]: -1.3%

O=C(O)C(Cc1ccccc1)C(=O)O.[NH2-].[NH2-].[Pt+2]
growth inhibition [1]: -11.7% | growth inhibition [2]: -0.95% | growth inhibition [3]: 10.9% | growth inhibition [4]: 13.1% | growth inhibition [5]: 1.25% | growth inhibition [6]: 24.2%

c1csc(-c2cc(-c3ccsc3)c(-c3cccs3)s2)c1
growth inhibition [1]: -46.6% | growth inhibition [2]: -62.7% | growth inhibition [3]: -33.4% | growth inhibition [4]: -0.1% | growth inhibition [5]: -1.4% | growth inhibition [6]: -34.3%

O=C1c2cc(Cl)ccc2NC(=NC2CCCC2)C2CSCN12 (stereo not drawn)
growth inhibition [1]: 7.8% | growth inhibition [2]: -13.2% | growth inhibition [3]: 2.8% | growth inhibition [4]: -6.35% | growth inhibition [5]: -22.8% | growth inhibition [6]: 16.6%

Cc1ccc(NC(=O)Nc2ccc(Cl)c(Cl)c2)c(C)c1
growth inhibition [1]: -6.05% | growth inhibition [2]: 11.2% | growth inhibition [3]: -1.75% | growth inhibition [4]: -16.6% | growth inhibition [5]: -4.2% | growth inhibition [6]: -20.9%

O=C1c2ccccc2C(=O)N1[C@@H](Cc1ccccc1)C(=O)n1cccc1CO
growth inhibition [1]: 14.8% | growth inhibition [2]: 21.4% | growth inhibition [3]: 20.8% | growth inhibition [4]: 25.5% | growth inhibition [5]: 28.9% | growth inhibition [6]: 10.9%

O=c1[nH]c(=S)[nH]c2ncn(C3OC(CO)C(O)C3O)c12 (stereo not drawn)
growth inhibition [1]: -13.4% | growth inhibition [2]: -3.85% | growth inhibition [3]: -8.15% | growth inhibition [4]: -9.6% | growth inhibition [5]: 5.65% | growth inhibition [6]: -0.6%

CCCCCCCCCCCCCCCCC(C)=O
growth inhibition [1]: 2.2% | growth inhibition [2]: 20.6% | growth inhibition [3]: 5% | growth inhibition [4]: -16.6% | growth inhibition [5]: 21.9% | growth inhibition [6]: -11.7%

CC1(C)OC[C@@H](N)[C@@H](O)CO1
growth inhibition [1]: -9.35% | growth inhibition [2]: 12.6% | growth inhibition [3]: 0.05% | growth inhibition [4]: -31.9% | growth inhibition [5]: 0.55% | growth inhibition [6]: 1.95%

C=CCCN=C(SC)SC
growth inhibition [1]: 3.8% | growth inhibition [2]: 20.9% | growth inhibition [3]: 16.2% | growth inhibition [4]: -11.1% | growth inhibition [5]: -0.9% | growth inhibition [6]: 4.4%

COC(=O)C(=C/c1ccc(OC)cc1)/C(C(=O)O)=C(/C)c1ccccc1
growth inhibition [1]: 9.9% | growth inhibition [2]: 17.1% | growth inhibition [3]: -14.2% | growth inhibition [4]: -11.2% | growth inhibition [5]: -18.6% | growth inhibition [6]: -9.8%

CCc1cccc(CC)c1Nc1nc(-c2ccccc2-c2ccccc2)cs1
growth inhibition [1]: -29.1% | growth inhibition [2]: -4.4% | growth inhibition [3]: -7.05% | growth inhibition [4]: -99.2% | growth inhibition [5]: -20.9% | growth inhibition [6]: -39.9%

CCCCCCCCSc1nc2ccc(N=Cc3ccccc3O)cc2s1
growth inhibition [1]: 75% (active) | growth inhibition [2]: 31.7% | growth inhibition [3]: 73.3% (active) | growth inhibition [4]: 53.6% | growth inhibition [5]: 21.7% | growth inhibition [6]: 36.1%

CSC(SC)=C1Sc2cccc(Cl)c2S1
growth inhibition [1]: 1.65% | growth inhibition [2]: 11.3% | growth inhibition [3]: 29.2% | growth inhibition [4]: -14.7% | growth inhibition [5]: -15.1% | growth inhibition [6]: -13.8%

CS(=O)(=O)OCCC(COS(C)(=O)=O)NC(=O)c1ccccc1 (stereo not drawn)
growth inhibition [1]: -3.75% | growth inhibition [2]: -8.95% | growth inhibition [3]: -2.85% | growth inhibition [4]: -18.1% | growth inhibition [5]: -10.3% | growth inhibition [6]: -4.95%

CCC(C)N(C(C)=O)C(C)CC (stereo not drawn)
growth inhibition [1]: -4.15% | growth inhibition [2]: -17.2% | growth inhibition [3]: -13.4% | growth inhibition [4]: 15.2% | growth inhibition [5]: 2% | growth inhibition [6]: 1.85%

O=C(O)COc1ccc(F)c(F)c1F
growth inhibition [1]: -16.1% | growth inhibition [2]: 4.5% | growth inhibition [3]: 21.1% | growth inhibition [4]: -9.6% | growth inhibition [5]: -2.75% | growth inhibition [6]: -20.1%

COC(=O)CCC(=O)c1ccc2c(c1)CC1(C2)Cc2ccc(C(=O)CCC(=O)OC)cc2C1
growth inhibition [1]: -1.45% | growth inhibition [2]: -30.6% | growth inhibition [3]: -22.4% | growth inhibition [4]: 5.35% | growth inhibition [5]: -20.1% | growth inhibition [6]: 2.9%

O=NNc1ccnc(-c2cc(NN=O)ccn2)c1
growth inhibition [1]: 22.2% | growth inhibition [2]: 16.4% | growth inhibition [3]: 6.3% | growth inhibition [4]: -0.9% | growth inhibition [5]: -12.5% | growth inhibition [6]: 34%

NC(=O)c1ccc[n+](CC(=O)Nc2ccccc2)c1
growth inhibition [1]: -5.6% | growth inhibition [2]: 0.65% | growth inhibition [3]: 6.45% | growth inhibition [4]: -30.6% | growth inhibition [5]: 1.95% | growth inhibition [6]: 3.8%

CCOC(=O)/N=[N+](\[O-])c1ccccc1
growth inhibition [1]: 64.5% | growth inhibition [2]: 46.9% | growth inhibition [3]: 57.6% | growth inhibition [4]: 11.9% | growth inhibition [5]: 41.5% | growth inhibition [6]: 86.8% (active)

O=C1OC(c2ccc(O)c(-c3ccccc3)c2)(c2ccc(O)c(-c3ccccc3)c2)c2c(Cl)c(Cl)c(Cl)c(Cl)c21
growth inhibition [1]: -16.4% | growth inhibition [2]: -18.4% | growth inhibition [3]: 19.1% | growth inhibition [4]: -18.6% | growth inhibition [5]: -33.1% | growth inhibition [6]: 1.45%

COC(=O)c1cccc2cnccc12
growth inhibition [1]: 2.2% | growth inhibition [2]: -5.7% | growth inhibition [3]: 3.6% | growth inhibition [4]: -48% | growth inhibition [5]: 7.65% | growth inhibition [6]: 3.75%

CCN(CC)c1ccc(/C=N\NC(=O)CCCC(=O)N/N=C/c2ccc(N(CC)CC)cc2)cc1
growth inhibition [1]: -27.6% | growth inhibition [2]: 2.65% | growth inhibition [3]: -22.9% | growth inhibition [4]: -21.9% | growth inhibition [5]: 5% | growth inhibition [6]: -30.4%

NCCNCc1ccccc1
growth inhibition [1]: 5.5% | growth inhibition [2]: -1.5% | growth inhibition [3]: 2.85% | growth inhibition [4]: 5.65% | growth inhibition [5]: -1.8% | growth inhibition [6]: 0.15%

CCC1=CC(=O)C(CC)=CC1=O
growth inhibition [1]: 3.05% | growth inhibition [2]: 25.2% | growth inhibition [3]: -2.15% | growth inhibition [4]: -23.7% | growth inhibition [5]: 1.95% | growth inhibition [6]: 15.6%

CCOC(=O)NC1CCc2ccccc2C1 (stereo not drawn)
growth inhibition [1]: 5.95% | growth inhibition [2]: 0.3% | growth inhibition [3]: 4% | growth inhibition [4]: -13.9% | growth inhibition [5]: -3% | growth inhibition [6]: 2.6%

CCN(CC)CCCNc1nc2ccccc2c2c1ncn2CC(C)C
growth inhibition [1]: -51% | growth inhibition [2]: 5.4% | growth inhibition [3]: -20.8% | growth inhibition [4]: 27.1% | growth inhibition [5]: 13.2% | growth inhibition [6]: 6.35%

C/C(=N\NC(=S)N1CC2CCC(CC2)C1)c1cccc(C)n1
growth inhibition [1]: 22.1% | growth inhibition [2]: -1.45% | growth inhibition [3]: 18.8% | growth inhibition [4]: 8.85% | growth inhibition [5]: 18.4% | growth inhibition [6]: 13.8%

CCC(=O)C(CC)c1ccccc1OC (stereo not drawn)
growth inhibition [1]: 8.75% | growth inhibition [2]: -8.35% | growth inhibition [3]: 4.65% | growth inhibition [4]: 16.5% | growth inhibition [5]: 5.45% | growth inhibition [6]: 15%

From PubChem BioAssay (NCI)
